Experimental data from PubChem BioAssay.
The source made the active and inactive calls.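 How the source made its calls, unless noted: active means inhibition at or above 50% at 10 µM; inactive means inhibition below 50%.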

Legend:
[1] = inhibitors of TNFa-induced NFkB p65 translocation, primary screen, imaging, HUVEC, MLSMR starter and 10KST1 sets (AID 438;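 active means inhibition above 20% together with a positive visual image hit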;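 further: compound added about 3h40 before a 20 min TNFalpha stimulation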;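 on inhibition: signal is the nuclear over cytoplasmic p65 intensity ratio per well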); conditions: HUVEC TNFa-induced p65 nuclear translocation; cell count: measured here: nuclei count (cytotoxicity indicator), at 2.08 µM; inhibition: at 2 µM, stronger effect = higher value, 0% TNFa-plus-vehicle, 100% no-TNFa wells
[2] = inhibitors of mutant huntingtin aggregation, primary screen, imaging, exon1htt(103Q)mCFP cells, high-content imaging (AID 483;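 active means visual image review flags a hit and inhibition of aggregation exceeds 20%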;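 further: compound exposure lasted 3 days before fixation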;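 on nuclei count: percent of the per-plate median nuclei count of sample wells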); conditions: exon1htt(103Q)mCFP cell line, aggregate imaging, at 2 µM; inhibition of aggregation: stronger effect = higher value; nuclei count: measured here: cell count, toxicity
[3] = inhibitors of E-selectin induction by TNFa, primary screen, imaging, HUVEC, immunofluorescence, MLSMR starter and 10KST1 sets (AID 487;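 active means visually confirmed hit in the image check and inhibition above 20%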;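 on inhibition: signal is fraction of cell area covered by stained E-selectin grains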;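 on nuclei count: 100% = median nuclei count of all wells on the same plate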); conditions: HUVEC TNFalpha-induced E-selectin immunofluorescence imaging, at 2 µM; inhibition: stronger effect = higher value; nuclei count: measured here: cell number, toxicity
[4] = molecular target: Voltage-gated potassium channel subunit beta-2 (Rattus norvegicus) (UniProt P62483); test: KvBeta enzyme negative modulators, primary screen, biochemical, NADPH fluorescence (AID 622;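 active means fluorescence slope higher than the sample average by over 3 SD, cut at about -0.22 in these data, passing the limit was not always enough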;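 further: slope of raw intensity against log time taken from 70 to 1610 s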); conditions: recombinant KvBeta, 4-cyanobenzaldehyde reduction, at 10 µM, stronger effect = higher value
Sequence of Voltage-gated potassium channel subunit beta-2 (Rattus norvegicus) (P62483 whole entry, looked up): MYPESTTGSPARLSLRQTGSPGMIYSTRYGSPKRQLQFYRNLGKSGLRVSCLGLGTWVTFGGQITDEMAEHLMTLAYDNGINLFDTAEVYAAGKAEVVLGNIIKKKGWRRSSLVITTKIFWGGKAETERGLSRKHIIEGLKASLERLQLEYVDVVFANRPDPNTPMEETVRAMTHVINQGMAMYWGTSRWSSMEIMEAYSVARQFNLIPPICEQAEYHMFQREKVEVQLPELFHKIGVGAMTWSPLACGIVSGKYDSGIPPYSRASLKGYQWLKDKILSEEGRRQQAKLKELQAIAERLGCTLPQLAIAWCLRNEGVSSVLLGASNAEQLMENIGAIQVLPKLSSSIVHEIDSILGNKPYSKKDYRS

[5] = molecular target: Voltage-gated potassium channel subunit beta-2 (Rattus norvegicus) (UniProt P62483); test: KvBeta positive modulators, primary screen, biochemical, NADPH fluorescence (AID 623;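 active means NADPH fluorescence slope more negative than the mean of all samples by about 3 SD, 99.7% confidence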;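 further: fluorescence intensity change per second fitted from 20 to 320 s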); conditions: Recombinant KvBeta, NADPH fluorescence decrease slope, 10 min; at 10 µM; stronger effect = lower value
[6] = molecular target: Alpha-2C adrenergic receptor (Homo sapiens) (UniProt P18825); test: modulators of alpha2C/GIRK thallium flux, primary screen, cell-based, HEK293 alpha2C/GIRK1/2 (AID 624;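 active means fluorescence slope after compound addition differing from the mean of all screened samples at 99.7% confidence, in either direction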;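 further: slope of fluorescence ratio to pre-addition baseline per second over 15 to 24 s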); conditions: thallium flux BTC fluorescence, at 10 µM, actives lie on both sides
Sequence of Alpha-2C adrenergic receptor (Homo sapiens) (P18825 whole entry, looked up): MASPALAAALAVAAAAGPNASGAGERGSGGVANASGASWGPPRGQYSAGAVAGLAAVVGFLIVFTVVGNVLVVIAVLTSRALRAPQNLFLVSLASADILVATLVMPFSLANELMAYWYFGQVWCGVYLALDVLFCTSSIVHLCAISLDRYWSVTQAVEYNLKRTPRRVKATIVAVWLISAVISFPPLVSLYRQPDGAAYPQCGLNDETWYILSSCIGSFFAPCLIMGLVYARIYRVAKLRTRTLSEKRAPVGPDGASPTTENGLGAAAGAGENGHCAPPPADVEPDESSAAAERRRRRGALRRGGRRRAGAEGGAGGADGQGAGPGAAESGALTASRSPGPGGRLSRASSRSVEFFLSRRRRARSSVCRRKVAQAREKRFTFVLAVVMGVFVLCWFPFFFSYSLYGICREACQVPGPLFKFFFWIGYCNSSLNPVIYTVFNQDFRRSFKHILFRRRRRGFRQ

[7] = inhibitors of Sendai virus-induced IRF3 signaling, primary screen, TLR/RLR signaling modifier project, cell-based, Sendai virus stimulus, luciferase, 10K MLSCN set (AID 602276); conditions: HEK293 RL24 IRF3 luciferase reporter, at 10 µM, stronger effect = higher value;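 further: firefly luciferase from ISG56 promoter only with Renilla not read in this screen; 0% = Sendai virus plus DMSO and 100% = medium plus DMSO without virus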
[8] = inhibitors of poly I:C-induced TLR3 signaling, primary screen, cell-based, poly I:C stimulus, luciferase, 10K MLSCN set (AID 602277;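 active means inhibition of the reporter signal at or above 50%; inactive means inhibition below 50%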); conditions: HEK293-TLR3 RL24 IRF3 luciferase reporter, at 10 µM, stronger effect = higher value

| SMILES | cell count [1] | inhibition [1] | inhibition of aggregation [2] | nuclei count [2] [%] | inhibition [3] | nuclei count [3] [%] | fluorescence slope [4] | NADPH fluorescence slope [5] | slope [6] | inhibition [7] | inhibition [8] |
| --- | --- | --- | --- | --- | --- | --- | --- | --- | --- | --- | --- |
| CC1(C)NC(=O)N(CC(O)COc2ccc(-c3ccccc3)cc2)C1=O (stereo not given) | 260 | -0.5% (inactive) | 4.5% (inactive) | 89.9 | -18.2% (inactive) | 125 | -0.425 (inactive) | -6.5e-05 (inactive) | 0.00308 (inactive) | -15.6% (inactive) | 1.46% (inactive) |
| CCOCCn1c(CN2CCC(Cc3ccccc3)CC2)nc2c1c(=O)n(C)c(=O)n2C | 598 | 10.6% (inactive) | 25.3% (inactive) | 84.1 | 7.1% (inactive) | 108 | -0.473 (inactive) | -2.3e-05 (inactive) | 0.00435 (inactive) | 19.8% (inactive) | 22.9% (inactive) |
| CNc1ccc(C(O)(C(F)(F)F)C(F)(F)F)cc1C(O)(C(F)(F)F)C(F)(F)F | 667 | 3.3% (inactive) | -7.5% (inactive) | 103 | 3.3% (inactive) | 92.8 | -0.616 (inactive) | -4.4e-05 (inactive) | 0.00297 (inactive) | 12.6% (inactive) | 18.9% (inactive) |
| CC1CC(C)CN(CC(=O)Nc2ccc(S(N)(=O)=O)cc2)C1 (stereo not given) | 368 | 1.4% (inactive) | -27.5% (inactive) | 113 | 30.9% (inactive) | 96.7 | -0.517 (inactive) | -3e-05 (inactive) | 0.00537 (inactive) | 7.84% (inactive) | 12.5% (inactive) |
| O=C(Nc1cccc2ncccc12)c1ccc2c(c1)OCCO2 | 586 | 2.2% (inactive) | 11.1% (inactive) | 101 | -8.1% (inactive) | 81.2 | -0.46 (inactive) | -4.6e-05 (inactive) | 0.00308 (inactive) | -12.7% (inactive) | -8.56% (inactive) |
| COCCOC(=O)C1=C(C)OC(N)=C(C#N)C1c1ccc2c(c1)OCO2 (stereo not given) | 468 | -0.5% (inactive) | 12.6% (inactive) | 104 | -87.8% (inactive) | 110 | -0.44 (inactive) | -3.9e-05 (inactive) | 0.00523 (inactive) | 5.43% (inactive) | 23.2% (inactive) |
| N#Cc1nc(COc2ccccc2Cl)oc1N1CCCCCC1 | 577 | 1.1% (inactive) | -17.4% (inactive) | 92.6 | 17.1% (inactive) | 102 | -0.431 (inactive) | -5e-05 (inactive) | 0.00512 (inactive) | 0.19% (inactive) | 0.00693% (inactive) |
| COc1ccccc1-c1cc(C(=O)Nc2cc(C)nn2-c2ccccc2)no1 | 478 | -9.3% (inactive) | -24.6% (inactive) | 111 | 4.5% (inactive) | 109 | -0.381 (inactive) | -2e-05 (inactive) | 0.00489 (inactive) | -1.99% (inactive) | 16% (inactive) |
| CCOC(=O)c1c(NC(=O)c2cccs2)sc2c1CCN(C(=O)OCC)C2 | 416 | -2% (inactive) | -6.8% (inactive) | 99.7 | 14.8% (inactive) | 115 | -0.192 (active) | -6.6e-05 (inactive) | 0.0082 (inactive) | 10.1% (inactive) | -1.84% (inactive) |
| CC(=O)c1c(C)nn(CC(O)COc2ccc3c(c2)CCC3)c1C (stereo not given) | 751 | -4.3% (inactive) | 7.3% (inactive) | 97.4 | -169% (inactive) | 126 | -0.435 (inactive) | 4e-05 (inactive) | 0.00662 (inactive) | -13.5% (inactive) | -41.8% (inactive) |
| CN(CC(=O)Nc1ccc(F)c(Cl)c1)S(=O)(=O)c1cccc2nsnc12 | 615 | -19.8% (inactive) | 5.8% (inactive) | 64.7 | -18.3% (inactive) | 108 | -0.34 (inactive) | -3.5e-05 (inactive) | 0.00478 (inactive) | -14.7% (inactive) | 98.7% (active) |
| O=C(NCc1ccc2c(c1)OCO2)C1CCCN(S(=O)(=O)c2cccc3cccnc23)C1 (stereo not given) | 741 | -8% (inactive) | 20.4% (inactive) | 125 | -40.6% (inactive) | 104 | -0.527 (inactive) | -6.1e-05 (inactive) | 0.00698 (inactive) | 15.2% (inactive) | 40.4% (inactive) |
| Cc1cc(C)n2c(SCC(=O)Nc3cc(C)on3)nnc2n1 | 335 | -14.1% (inactive) | 2.1% (inactive) | 71.2 | 3.6% (inactive) | 100 | -0.555 (inactive) | -2.2e-05 (inactive) | 0.00561 (inactive) | 11% (inactive) | 22.4% (inactive) |
| CC1=NC(Nc2nc(C)c3ccccc3n2)=NC(C)(C)C1 | 391 | 1.5% (inactive) | -1.8% (inactive) | 94 | -13% (inactive) | 111 | -0.462 (inactive) | 6.6e-05 (inactive) | 0.00711 (inactive) | 3.86% (inactive) | 1.48% (inactive) |
| CC(=O)N1CCN(S(=O)(=O)c2ccc(S(=O)(=O)NC3CC3)cc2)CC1 | 716 | -8.1% (inactive) | 0.7% (inactive) | 99.7 | 33.9% (inactive) | 112 | -0.444 (inactive) | -2.2e-05 (inactive) | 0.00506 (inactive) | 18.5% (inactive) | 18% (inactive) |
| Cc1cc(S(=O)(=O)N(Cc2ccccc2)Cc2ccc(N(C)C)cc2)ccc1-n1cnnn1 | 793 | 3.3% (inactive) | -7.8% (inactive) | 94.8 | -58.8% (inactive) | 130 | -0.293 (inactive) | -5.5e-05 (inactive) | 0.00447 (inactive) | 15.7% (inactive) | 36.4% (inactive) |
| Cn1c(SCc2ccccc2)nnc1C1CCCNC1 (stereo not given) | 784 | -2.3% (inactive) | 0.6% (inactive) | 100 | 10.3% (inactive) | 125 | -0.327 (inactive) | 1.3e-05 (inactive) | 0.00512 (inactive) | 10.3% (inactive) | 15.2% (inactive) |
| O=C(OC1CCOC1=O)c1ccc2ccccc2n1 (stereo not given) | 633 | 4.2% (inactive) | -0.9% (inactive) | 100 | 38.1% (inactive) | 76 | -0.324 (inactive) | 2.9e-05 (inactive) | 0.00579 (inactive) | 20.6% (inactive) | 29.1% (inactive) |
| O=c1cc(C(F)F)oc2c1ccc1ccccc12 | 398 | -4% (inactive) | 14.2% (inactive) | 94 | -244% (inactive) | 99.4 | -0.349 (inactive) | -1.6e-05 (inactive) | 0.00247 (inactive) | 9.69% (inactive) | 19.9% (inactive) |
| O=C1c2ccccc2C(Nc2ccc3nc(-c4cccnc4)[nH]c3c2)N1Cc1ccco1 (stereo not given) | 493 | -9.4% (inactive) | 23.2% (inactive) | 90 | -24.3% (inactive) | 93.2 | -0.58 (inactive) | -3.1e-06 (inactive) | 0.00653 (inactive) | -7.53% (inactive) | -13.9% (inactive) |
